The values that follow come from PubChem BioAssay (NCATS).

Results filed as inconclusive are left out. Active and inactive are the calls of the source. Calls come from the whole dose curve. Where only a bound is given, the exact number is not on record here.
Potency is the fitted concentration of half-maximal effect.

The nature of this experiment: Cell Viability - SK-N-SH (AID 435).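 Note: compound exposure lasted 40 h at 37 °C.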 The following applies: SK-N-SH neuroblastoma cell viability qHTS. The source says: NIH Chemical Genomics Center [NCGC]
NIH Molecular Libraries Screening Centers Network [MLSCN]
National Institutes of Environmental Health Sciences [NIEHS]
National Toxicology Program [NTP]
We have developed a 1536-well cell-based assay for quantitative high throughput screening (qHTS) against a number of cell lines to determine in vitro cytotoxicity of small molecules. This particular assay uses the SK-N-SH cell line which is derived from human neuroblastoma.
NCGC Assay Protocol Summary:
The CellTiter-Glo luminescent cell viability assay (Promega) is a homogeneous method to measure the number of viable cells in culture. The end point readout of this assay is based on quantitation of intracellular ATP, an indicator of metabolic activity, using the luciferase reaction. Luciferase catalyzes the oxidation of beetle Luciferin to oxyluciferin and light in the presence of ATP. The luminescent signal is proportional to amount of ATP present.
Using the CellTiter-Glo luminescent cell viability assay, the amount of cellular ATP was measured in the SK-N-SH cell line with complete culture medium following compound treatment for 40 hours. The assay was performed in opaque white Kalypsys 1536-well plates. In the screen, tamoxifen and doxorubicin were used as positive controls. Library compounds were measured for their ability to cause acute toxicity in the cell line, as reflected by a decrease in intracellular ATP levels, in a concentration-dependent manner. Data were normalized to the controls for basal activity (DMSO only) and 100% inhibition (100 uM tamoxifen). AC50 values were determined from concentration-response data modeled with the standard Hill equation.
qHTS protocol fo CellTiter Glo SK-N-SH cellular assay
[Step] [Parameter] [Value] [Description]
1. Reagent; 5 uL; 1500 SK-N-SH cells/well
2. Time; 5 hr; 37 °C incubation
4. Controls; 23 nL; Tamoxifen 0.34 uM to 100 uM & Doxorubicin 0.02 nM to 100 uM
5. Time; 40 hr; 37 °C incubation
6. Reagent; 5 uL; CellTiter Glo reagent
7. Time; 20 min; Room Temperature
8. Detection; Luminescence; Viewlux plate reader
Keywords: cell viability, cytotoxicity, SK-N-SH cell line, luminescence, NTPHTS, NTPHTS_NCGC, NIEHS, EPA, DSSTox, MLSMR, MLSCN, NIH Roadmap, qHTS, NCGC
A general note: qHTS replaces the single test concentration by a dilution series.
Regarding `O=P(O)(OCc1ccccc1)OCc1ccccc1`, the Potency was > 92 µM (inactive).

On to `C/C(C=O)=C/c1ccccc1`, for which the Potency is > 92 µM (inactive).

Turning to `CCC(O)C(C)(C)C` (stereo not given), the Potency was > 92 µM (inactive).

On to `O=C(O)c1cccc([N+](=O)[O-])c1`, for which the Potency was > 92 µM (inactive).

In the case of `CCCCCNCCCCC`, the Potency was > 92 µM (inactive).

As for `CC(O)COC(C)(C)C` (stereo not given), the Potency is > 92 µM (inactive).

With `CSc1ccc(C=O)cc1`, the Potency was > 92 µM (inactive).

As to `CC(C)c1ccccc1`, the Potency is > 92 µM (inactive).

Consider `CCC=O`, for which the Potency was > 92 µM (inactive).

With `FC(F)(F)c1ccccc1Cl`, the Potency is > 92 µM (inactive).

In the case of `O=C(O)c1ccc(CO)o1`, the Potency was > 92 µM (inactive).

On to `O=Cc1ccc(C(=O)O)cc1`, for which the Potency was > 92 µM (inactive).

In the case of `CC(=O)C1(C)CC2=C(CCCC2(C)C)CC1C` (stereo not given), the Potency is > 92 µM (inactive).

Regarding `O=C(Cl)c1ccccc1[N+](=O)[O-]`, the Potency is > 92 µM (inactive).

For the compound `CCCCCCO`, the Potency was > 92 µM (inactive).

`O=C(O)/C=C/C(=O)O`: the Potency is > 92 µM (inactive).

Turning to `CO[Si](CCCNCCC[Si](OC)(OC)OC)(OC)OC`, the Potency is > 92 µM (inactive).

Regarding `CN(C)CCCNCCCN`, the Potency is > 92 µM (inactive).

On to `O=CNc1ccccc1`, for which the Potency is > 92 µM (inactive).

Turning to `CCCCCCCCCCCCOCC1CO1` (stereo not given), the Potency was > 92 µM (inactive).

In the case of `O=C(O)c1ccc(C(=O)O)cc1`, the Potency was > 92 µM (inactive).

`Cc1ccc(C(C)(C)C)cc1`: the Potency is > 92 µM (inactive).

With `Clc1ccc(Cl)c(Cl)c1Cl`, the Potency is > 92 µM (inactive).

On to `CSCCC=O`, for which the Potency was > 92 µM (inactive).

Take `CC(CCl)OC(C)CCl` (stereo not given): the Potency was > 92 µM (inactive).

Take `CCC(C)(C)C`: the Potency was > 92 µM (inactive).

For the compound `CCNS(=O)(=O)c1ccc(C)cc1`, the Potency is > 92 µM (inactive).

Turning to `NC(=S)NNC(N)=S`, the Potency was > 92 µM (inactive).

Consider `C=C(C)C(=O)OC`, for which the Potency is > 92 µM (inactive).

As for `c1ccc2n[nH]nc2c1`, the Potency is > 92 µM (inactive).

In the case of `CCCCC(C=O)CC` (stereo not given), the Potency is > 92 µM (inactive).

As to `CCCC(C)CO` (stereo not given), the Potency is > 92 µM (inactive).

For `NC(=O)NC(N)=O`, the Potency was > 92 µM (inactive).

As for `O=C1OC(=O)c2cc([N+](=O)[O-])ccc21`, the Potency was > 92 µM (inactive).

Regarding `CC(N)CN` (stereo not given), the Potency is > 92 µM (inactive).

Regarding `Cc1cccc(Br)c1`, the Potency was > 92 µM (inactive).

In the case of `NS(=O)(=O)O`, the Potency is > 92 µM (inactive).

With `[O-]/[N+](=N\O)c1ccccc1`, the Potency is > 92 µM (inactive).

For the compound `Cc1ccc(C)c(O)c1`, the Potency is > 92 µM (inactive).

In the case of `Cc1cc(C)cc([N+](=O)[O-])c1`, the Potency is > 92 µM (inactive).
